# The list is not random: actives were taken first. Their share in the collection is about 1.7%.
# beta cell repl = inducers of beta-cell replication in MIN6 cells; 330,000 tested, 0.29% active; AID 2380; proliferation, % at 10 µM; MIN6 cells proliferation, ATPlite luminescence, 48 h; cells starved in 0.2% serum; 100% = growth in 10% serum;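 active = compounds whose signal lies at least 3.5 SD above the mean of all wells on their plate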;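 also: 0% = DMSO-treated cells in low-serum medium and 100% = 10% serum control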
# MOR-DOR inv ag = inverse agonist of human OPRM1-OPRD1 heterodimerization | AID 504357 | inhibition, % at 9.3 µM | cell-based MOR-DOR heterodimer luminescence, inverse agonism | 340,000 tested, 0.21% active; in the data active = inhibition above about 22%, passing the limit was not always enough;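 also: 0% = cells with DMSO and 100% = wells without cells with DMSO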
# MOR-DOR ag = agonists of human mu-delta opioid receptor heterodimerization; P35372+P41143; cells, OPRM1-OPRD1 heterodimerization, luminescence; activation, % at 9.3 µM; 340,000 tested, 0.3% active; AID 504326; in the data active = activation above about 18%;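 also: 0% = vehicle-treated cells and 100% = reference agonist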
# HTR5A inv ctr = counter-screen for OPRM1-OPRD1 inverse agonists: human HTR5A inverse agonism | P47898 | HTR5A cell line, luminescence | inhibition, % at 9.3 µM | 340,000 tested, 0.083% active | AID 504634; in the data active = inhibition mostly above about 23%, no sharp cut-off; inactive = mostly below about 18%;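 also: 0% = cells with DMSO and 100% = no-cell wells with DMSO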
# Target sequence (P47898 whole entry, looked up): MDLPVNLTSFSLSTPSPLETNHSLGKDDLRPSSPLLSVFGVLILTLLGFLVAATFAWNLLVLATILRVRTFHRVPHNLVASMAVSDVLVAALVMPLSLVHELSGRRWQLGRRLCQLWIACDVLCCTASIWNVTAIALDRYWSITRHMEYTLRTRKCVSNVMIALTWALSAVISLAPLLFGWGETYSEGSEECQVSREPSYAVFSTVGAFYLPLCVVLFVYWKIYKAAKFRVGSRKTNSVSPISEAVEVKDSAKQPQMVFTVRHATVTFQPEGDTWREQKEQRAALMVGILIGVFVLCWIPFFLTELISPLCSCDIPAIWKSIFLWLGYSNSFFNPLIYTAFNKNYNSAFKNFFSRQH
# HTR5A ag = HTR5A agonism, opioid heterodimer counter-screen | HTR5A agonist assay, luminescence, cell-based | activation, % at 9.3 µM | 340,000 tested, 0.61% active; in the data active = activation mostly above about 9.5%, no sharp cut-off; inactive = mostly below about 7.6%;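 also: 0% = cells with vehicle only and 100% = reference agonist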
# V-ATPase pHluor = yeast V-ATPase proton transport regulation by pHLuorin; S. cerevisiae, pHLuorin cytosolic pH fluorescence; response, % at 10 µM; 350,000 tested, 0.37% active; AID 504577; in the data active = response mostly above about 7.3%, no sharp cut-off; inactive = mostly below about 5.4%; also: actives read high
# * marks the source's active call; other numbers are inactive results; . = no result given.
SMILES,beta cell repl,MOR-DOR inv ag,MOR-DOR ag,HTR5A inv ctr,HTR5A ag,V-ATPase pHluor
COC(=O)C1=C(C)N(Cc2cccnc2)C(=O)/C1=C\c1sccc1C,3,15,-3,-3,0,5
CCn1cnc2cc([N+](=O)[O-])ccc21,-3,14,-3,-9,3,-2
O=C(NC1CCCC1)C(c1ccco1)N(C(=O)c1ccco1)c1ccccc1 (stereo not drawn),-3,3,0,-20,7,9
C/C(=N\NC(=O)COc1ccc(C#N)cc1)c1ccccc1OC(F)F,6.9*,15,-2,22,-8,-1
O=c1c2c(n3cnnc3n1-c1ccccc1)-c1ccccc1CC21CCCC1,0,18,-4,-7,13*,-4
COc1ccc(C2NN=C(c3c[nH]c4ccccc34)C2O)cc1 (stereo not drawn),-5,-22,4,-16,4,1
S=c1[nH]nc(-c2ccccc2)n1Cc1ccccc1,0,-17,3,-7,-5,3
COc1ccccc1CNC(=O)Cc1c[nH]c2ccccc12,-2,-10,1,10,2,13*
CC#CCN(Cc1ccco1)C(=O)c1ccc(OC2CCN(Cc3ccccn3)CC2)cc1,-3,12,-2,-30,9.8*,0
O=C(OCc1nc2ccccc2s1)c1ccc([N+](=O)[O-])o1,-6,-55,9,-24,20*,5
COC(=O)c1ccc(COC(=O)c2ccc(CS(=O)(=O)c3ccc(C)cc3)cc2)cc1,-3,-12,2,11,-2,-5
CNC[C@@H](Cc1ccccc1)NC[C@@H](CC1CCCCC1)NCCCc1ccccc1,-8,-126,23*,-50,20*,-2
CN(C(=O)c1cccc(NC(=O)c2cccs2)c1)c1ccccc1,-4,1,0,12,11*,8
COc1cc(NC(=O)COc2cccc3c2OC(C)(C)C3)cc(OC)c1OC,-3,1,0,-50,14*,2
CC(C)(C)c1ccc(/C=C/C(=O)Nc2ccncc2)cc1,-3,-49,10,-25,13*,-2
CCCN1CN(c2ccccc2)C(=S)N(c2ccccc2)C1,-1,19,-4,-10,10,-2
CCOc1ccc(CCNC(=O)CSc2cc(=O)n(C)c3ccccc23)cc1OCC,0.0*,-7,1,17,1,0
CCOc1ccccc1N(C)S(=O)(=O)c1ccc2c(c1)CC(C)N2C(=O)C1CC1 (stereo not drawn),2,18,-4,-3,1,1
Nc1cc2nsnc2cc1Br,-6,-190,32*,-34,13*,.
COc1ccc(C(=O)Nc2ccc(OC)c([N+](=O)[O-])c2)cc1Br,0,10,-2,12,1,-1
COc1ccccc1C(=O)OCC(=O)NC(=O)NC1CCCC1,-2,9,-2,12,-3,.
Cc1c(NC(=O)/C(C#N)=C/c2ccc(-c3ccccc3Cl)o2)c(=O)n(-c2ccccc2)n1C,-4,-15,3,-44,12*,-3
O=Cc1c(C(=O)O)n(CC(=O)O)c2ccccc12,1,9,-2,-25,-2,0
COc1ccc2nc(NCCCNC(=O)c3cc(OC)c(OC)c(OC)c3)c(C#N)cc2c1,0,0,0,-4,14*,-2
COc1ccccc1C1CCN(C(=O)c2cnn(-c3ccccc3)c2C)CC1,-1,-3,1,-1,12*,-1
SMILES,beta cell repl,MOR-DOR inv ag,MOR-DOR ag,HTR5A inv ctr,HTR5A ag,V-ATPase pHluor
Cc1ccc(CNC(=O)C2CCN(S(=O)(=O)c3ccc4c(c3)CC(C)N4C(=O)C3CCC3)CC2)o1 (stereo not drawn),-3,11,-2,-6,11*,-2
Cc1cc(=O)oc2cc(OCC(=O)NCCc3c[nH]c4ccc(F)cc34)ccc12,-1,7,-1,-29,-2,-6
CC(C)c1ccc(S(=O)(=O)/N=C2/C=C(Sc3ncn[nH]3)C(=O)c3ccccc32)cc1,.,-127,25*,19,3,2
O=C(c1ccccc1Cl)N1CCC(N2CCC(C(=O)N3CCCC3)CC2)CC1,-3,3,-1,-14,13*,9
CC(C)(C)OC(=O)N[C@@H](Cc1ccccc1)c1nnc(S(=O)(=O)Cc2ccccc2)o1,-5,.,.,.,.,.
Cc1ccc2c(c1)S(=O)(=O)c1ccc3ccccc3c1N2,.,-10,2,-3,1,1
COc1ccc2c3c(ccc2c1)C(=O)/C(=C/O)CC3,.,-120,25*,-86,22*,-79
c1ccc2c(c1)NC1(CCCCC1)n1c-2nc2ccccc21,-4,-6,1,13,14*,0
Cc1nc2c(C(=O)N3CCOCC3)cnn2c(C)c1Cc1cccc(Cl)c1,0,.,.,.,.,.
COc1ccc(-c2csc3ncnc(N4CCN(S(=O)(=O)c5cccc(Br)c5)CC4)c23)cc1,-1,15,-3,-16,1,0
COc1cc(OC)cc(C(=O)NCC(=O)N2CCN(S(=O)(=O)c3ccccc3F)CC2)c1,-2,18,-5,5,1,0
COc1cc2c(cc1OC)/C(=C/C(=O)c1ccccc1)NCC2,-3,-2,0,-11,3,1
COc1ccc2nc(C)c3cc(C)oc3c2c1,0,7,-1,9,1,-3
Cc1cccc(C)c1OC1(c2ccccc2)OC(=O)c2ccccc21 (stereo not drawn),-7,-57,10,-7,4,0
N#Cc1c(C(F)(F)F)cc(-c2ccccc2Cl)[nH]c1=O,-3,-5,1,-20,12*,.
COc1cc2c(cc1OC)C(c1ccc(-c3ccc(Cl)c(Cl)c3)o1)=NCC2,-6,-20,4,-3,11*,5
O=C(Cn1ccc([N+](=O)[O-])n1)Nc1ccccn1,-1,2,0,-42,3,1
Cc1ccc2nc3n(c(=O)c2c1)-c1cc2ccccc2cc1C(=O)NC3Cc1ccccc1 (stereo not drawn),.,.,.,.,.,0
CCOC(=O)[C@@H]1[C@H]2COc3cc(OC)ccc3[C@H]2N2C(=O)N(c3cccc(F)c3)C(=O)[C@@]12C,3,-8,1,-3,3,2
O=[N+]([O-])c1c(Nc2ccccn2)cc(Cl)c2nonc12,-4,7,-1,-14,1,33*
